# Experimental data taken from PMC7862700, “An all-to-all approach to the identification of sequence-specific readers for epigenetic DNA modifications on cytosine”.
# Experiments:
# Experiment in all cases: DAPPL (digital affinity profiling via proximity ligation, sequencing); 10 mM Tris-HCl pH 7.5, 50 mM NaCl, 1 mM DTT, 4% glycerol, room temperature, 30 min; GST-TFs on glutathione beads, 16-mer random dsDNA library, 0.1% formaldehyde crosslink after washing; high values mean tight binding
# Conditions in all cases: protein: recombinant; tags: N-terminal GST; dsDNA, one strand shown
# FLI1 = target: T1, FLI1 (Homo sapiens, UniProt Q01543 1-452)
# T1 sequence: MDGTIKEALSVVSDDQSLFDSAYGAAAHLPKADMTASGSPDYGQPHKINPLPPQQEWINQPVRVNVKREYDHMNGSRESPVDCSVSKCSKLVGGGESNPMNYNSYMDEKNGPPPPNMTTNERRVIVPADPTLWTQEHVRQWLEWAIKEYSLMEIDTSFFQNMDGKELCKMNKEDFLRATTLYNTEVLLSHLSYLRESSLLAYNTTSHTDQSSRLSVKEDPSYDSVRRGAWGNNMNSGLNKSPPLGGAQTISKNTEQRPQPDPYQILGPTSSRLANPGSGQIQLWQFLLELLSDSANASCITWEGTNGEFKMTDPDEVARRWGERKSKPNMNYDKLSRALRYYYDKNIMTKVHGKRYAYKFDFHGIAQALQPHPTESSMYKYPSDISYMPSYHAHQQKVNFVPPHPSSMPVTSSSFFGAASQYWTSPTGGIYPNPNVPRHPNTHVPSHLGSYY
# In short: (§1)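 The binding signal reported is, for every hexamer, its read frequency for a factor over its read frequency for the tag-only sample. Reads came from pools of yeast-expressed, GST-fused human transcription factors on glutathione beads, barcoded with DNA and mixed with that sample, which were incubated with 200 nmole of a random double-stranded 16-mer DNA library in Tris/NaCl/DTT/glycerol buffer at room temperature for 30 min. After washing, the pools were crosslinked with 0.1% formaldehyde, proximity-ligated with BsaI/T4 ligase for 1 h at 37 °C, PCR-amplified and sequenced on an Illumina NextSeq500.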
# ELK1 = target: T2, ELK1 (Homo sapiens, UniProt P19419 1-428)
# T2 sequence: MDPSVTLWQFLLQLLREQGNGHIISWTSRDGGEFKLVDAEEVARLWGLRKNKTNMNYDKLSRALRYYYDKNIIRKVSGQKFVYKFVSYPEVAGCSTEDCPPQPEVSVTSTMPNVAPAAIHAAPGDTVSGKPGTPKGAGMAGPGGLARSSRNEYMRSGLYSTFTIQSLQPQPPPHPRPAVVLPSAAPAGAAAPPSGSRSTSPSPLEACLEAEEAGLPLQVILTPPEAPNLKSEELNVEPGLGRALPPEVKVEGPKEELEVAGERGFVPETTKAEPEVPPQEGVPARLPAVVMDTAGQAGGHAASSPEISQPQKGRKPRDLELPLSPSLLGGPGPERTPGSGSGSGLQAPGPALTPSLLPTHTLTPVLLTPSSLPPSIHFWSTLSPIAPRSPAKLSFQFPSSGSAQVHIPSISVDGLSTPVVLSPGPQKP
# In short: as §1
# GABPA = target: T3, GABPA (Homo sapiens, UniProt Q06546 1-454)
# T3 sequence: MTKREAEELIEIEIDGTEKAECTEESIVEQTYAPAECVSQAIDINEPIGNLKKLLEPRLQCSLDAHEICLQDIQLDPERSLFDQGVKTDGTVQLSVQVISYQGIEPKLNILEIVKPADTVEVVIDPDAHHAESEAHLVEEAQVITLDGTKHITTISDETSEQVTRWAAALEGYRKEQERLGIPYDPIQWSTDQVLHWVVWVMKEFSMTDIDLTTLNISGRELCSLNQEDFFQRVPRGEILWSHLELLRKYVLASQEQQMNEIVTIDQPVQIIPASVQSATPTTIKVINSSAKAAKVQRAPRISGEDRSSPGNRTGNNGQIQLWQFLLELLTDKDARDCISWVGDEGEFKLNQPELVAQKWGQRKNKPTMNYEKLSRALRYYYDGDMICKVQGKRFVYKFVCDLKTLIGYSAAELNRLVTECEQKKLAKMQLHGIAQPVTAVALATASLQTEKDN
# In short: as §1
# ERG = target: T4, ERG (Homo sapiens, UniProt P11308 1-479)
# T4 sequence: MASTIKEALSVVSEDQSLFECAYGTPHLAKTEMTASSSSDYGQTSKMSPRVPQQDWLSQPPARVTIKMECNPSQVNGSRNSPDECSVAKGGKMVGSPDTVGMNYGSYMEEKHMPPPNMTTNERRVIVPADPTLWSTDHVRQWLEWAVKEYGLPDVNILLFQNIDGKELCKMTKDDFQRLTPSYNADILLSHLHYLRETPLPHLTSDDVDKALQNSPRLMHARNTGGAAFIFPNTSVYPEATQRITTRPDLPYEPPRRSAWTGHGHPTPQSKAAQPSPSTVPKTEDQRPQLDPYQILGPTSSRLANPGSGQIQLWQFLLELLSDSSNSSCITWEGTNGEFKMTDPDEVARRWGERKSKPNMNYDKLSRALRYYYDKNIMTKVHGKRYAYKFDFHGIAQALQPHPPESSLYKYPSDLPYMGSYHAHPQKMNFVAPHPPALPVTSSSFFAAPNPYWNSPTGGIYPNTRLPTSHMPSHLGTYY
# In short: as §1
# ELF1 = ELF1 (Homo sapiens, UniProt P32519 1-619)
# In short: as §1
# EHF = target: T5, EHF (Homo sapiens, UniProt Q9NZC4 1-300)
# T5 sequence: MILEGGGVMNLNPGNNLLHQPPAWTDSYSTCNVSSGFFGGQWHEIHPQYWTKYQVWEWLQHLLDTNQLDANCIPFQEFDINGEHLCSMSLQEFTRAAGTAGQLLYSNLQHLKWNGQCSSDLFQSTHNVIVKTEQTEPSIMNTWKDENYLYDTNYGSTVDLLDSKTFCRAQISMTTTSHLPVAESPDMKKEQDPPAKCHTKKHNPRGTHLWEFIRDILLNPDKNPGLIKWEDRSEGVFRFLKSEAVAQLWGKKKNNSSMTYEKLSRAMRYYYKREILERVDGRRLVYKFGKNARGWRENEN
# In short: as §1
# SPI1 = SPI1 (Homo sapiens, UniProt P17947 1-270)
# In short: as §1
# SPIB = SPIB (Homo sapiens, UniProt Q01892 1-262)
# In short: as §1
# ELK3 = target: T6, ELK3 (Homo sapiens, UniProt P41970 1-407)
# T6 sequence: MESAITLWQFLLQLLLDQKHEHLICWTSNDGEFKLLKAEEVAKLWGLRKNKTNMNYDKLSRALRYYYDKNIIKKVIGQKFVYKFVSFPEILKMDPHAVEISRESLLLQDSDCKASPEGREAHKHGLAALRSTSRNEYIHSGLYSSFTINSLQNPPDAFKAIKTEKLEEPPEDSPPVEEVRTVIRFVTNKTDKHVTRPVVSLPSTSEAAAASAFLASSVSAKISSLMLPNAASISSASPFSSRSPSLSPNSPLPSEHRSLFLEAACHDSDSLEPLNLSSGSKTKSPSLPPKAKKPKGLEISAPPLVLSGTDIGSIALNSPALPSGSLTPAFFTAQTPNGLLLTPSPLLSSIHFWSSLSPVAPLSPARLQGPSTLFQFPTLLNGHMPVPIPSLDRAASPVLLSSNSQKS
# In short: as §1
# FEV = target: T7, FEV (Homo sapiens, UniProt Q99581 1-238)
# T7 sequence: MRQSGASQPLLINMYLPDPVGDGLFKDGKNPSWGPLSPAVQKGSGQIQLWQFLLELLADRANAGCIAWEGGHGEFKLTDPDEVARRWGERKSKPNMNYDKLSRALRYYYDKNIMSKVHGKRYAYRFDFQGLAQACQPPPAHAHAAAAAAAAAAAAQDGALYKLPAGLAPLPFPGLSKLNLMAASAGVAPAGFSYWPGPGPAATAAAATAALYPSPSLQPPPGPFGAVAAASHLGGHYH
# In short: as §1
# ETV5 = ETV5 (Homo sapiens, UniProt P41161 1-510)
# In short: as §1
# SPIC = target: T8, SPIC (Homo sapiens, UniProt Q8N5J4 1-248)
# T8 sequence: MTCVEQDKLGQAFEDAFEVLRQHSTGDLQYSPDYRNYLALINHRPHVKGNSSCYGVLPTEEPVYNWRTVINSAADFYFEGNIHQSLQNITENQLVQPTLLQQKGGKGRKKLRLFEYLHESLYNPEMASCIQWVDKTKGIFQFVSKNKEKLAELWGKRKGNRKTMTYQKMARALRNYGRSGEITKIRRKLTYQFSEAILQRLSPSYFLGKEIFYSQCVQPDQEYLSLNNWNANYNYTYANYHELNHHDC
# In short: as §1
# ELF4 = ELF4 (Homo sapiens, UniProt Q99607 1-663)
# In short: as §1
# ETV1 = ETV1 (Homo sapiens, UniProt P50549 1-477)
# In short: as §1
# ETV3L = target: T9, ETV3L (Homo sapiens, UniProt Q6ZN32 1-361)
# T9 sequence: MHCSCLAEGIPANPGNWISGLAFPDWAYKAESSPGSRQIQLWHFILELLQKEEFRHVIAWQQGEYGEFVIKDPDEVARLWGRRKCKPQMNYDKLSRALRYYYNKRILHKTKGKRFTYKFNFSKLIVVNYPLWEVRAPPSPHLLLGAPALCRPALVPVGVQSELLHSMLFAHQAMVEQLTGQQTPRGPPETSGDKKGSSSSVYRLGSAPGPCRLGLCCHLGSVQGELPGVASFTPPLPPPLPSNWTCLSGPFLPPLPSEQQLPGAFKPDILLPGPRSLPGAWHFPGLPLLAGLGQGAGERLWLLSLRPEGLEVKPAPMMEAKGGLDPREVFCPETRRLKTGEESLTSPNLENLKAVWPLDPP
# In short: as §1
# ETS2 = target: T10, ETS2 (Homo sapiens, UniProt P15036 1-469)
# T10 sequence: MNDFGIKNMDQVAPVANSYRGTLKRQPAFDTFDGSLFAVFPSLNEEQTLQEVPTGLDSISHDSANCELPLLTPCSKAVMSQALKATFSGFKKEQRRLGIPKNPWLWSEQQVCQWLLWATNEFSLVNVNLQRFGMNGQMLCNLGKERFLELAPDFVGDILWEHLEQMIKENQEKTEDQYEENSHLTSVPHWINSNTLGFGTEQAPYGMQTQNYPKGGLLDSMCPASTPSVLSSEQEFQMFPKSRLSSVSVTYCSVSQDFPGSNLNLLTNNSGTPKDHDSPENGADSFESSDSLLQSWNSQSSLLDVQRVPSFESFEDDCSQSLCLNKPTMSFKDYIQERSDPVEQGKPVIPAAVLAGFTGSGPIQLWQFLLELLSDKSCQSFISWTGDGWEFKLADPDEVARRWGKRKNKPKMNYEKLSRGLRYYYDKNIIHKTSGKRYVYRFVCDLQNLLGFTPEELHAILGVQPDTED
# In short: as §1
# SPDEF = target: T11, SPDEF (Homo sapiens, UniProt O95238 1-335)
# T11 sequence: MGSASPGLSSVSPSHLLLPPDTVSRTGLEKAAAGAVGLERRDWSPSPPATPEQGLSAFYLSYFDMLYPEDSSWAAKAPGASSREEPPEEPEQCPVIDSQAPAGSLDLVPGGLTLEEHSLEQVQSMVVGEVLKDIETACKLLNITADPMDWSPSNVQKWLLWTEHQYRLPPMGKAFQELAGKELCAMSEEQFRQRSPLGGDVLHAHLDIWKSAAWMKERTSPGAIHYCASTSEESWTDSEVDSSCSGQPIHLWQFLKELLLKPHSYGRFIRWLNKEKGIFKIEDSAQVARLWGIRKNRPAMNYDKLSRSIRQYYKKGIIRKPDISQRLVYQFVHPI
# In short: as §1
# ETV3 = target: T12, ETV3 (Homo sapiens, UniProt P41162-2 1-143)
# T12 sequence: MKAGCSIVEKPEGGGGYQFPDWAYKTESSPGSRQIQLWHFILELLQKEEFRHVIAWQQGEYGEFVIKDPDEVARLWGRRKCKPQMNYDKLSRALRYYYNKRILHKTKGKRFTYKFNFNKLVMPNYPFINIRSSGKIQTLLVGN
# In short: as §1
# ETV6 = ETV6 (Homo sapiens, UniProt P41212 1-452)
# In short: as §1
# Chain of ETV5 (P41161 whole entry): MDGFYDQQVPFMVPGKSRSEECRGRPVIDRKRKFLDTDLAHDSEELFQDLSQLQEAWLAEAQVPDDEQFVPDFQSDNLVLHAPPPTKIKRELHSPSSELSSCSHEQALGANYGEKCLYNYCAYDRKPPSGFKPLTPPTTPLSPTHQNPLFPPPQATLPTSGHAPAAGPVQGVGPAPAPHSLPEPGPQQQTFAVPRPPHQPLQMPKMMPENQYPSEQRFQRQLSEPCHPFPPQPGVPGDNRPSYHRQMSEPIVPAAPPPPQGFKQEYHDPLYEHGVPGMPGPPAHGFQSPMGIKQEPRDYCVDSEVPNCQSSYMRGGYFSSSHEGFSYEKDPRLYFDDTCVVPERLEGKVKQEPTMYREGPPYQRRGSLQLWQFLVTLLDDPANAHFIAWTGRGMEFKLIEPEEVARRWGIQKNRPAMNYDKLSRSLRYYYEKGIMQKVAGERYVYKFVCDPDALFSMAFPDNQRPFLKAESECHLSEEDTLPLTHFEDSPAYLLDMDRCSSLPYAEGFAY
# Chain of ELF4 (Q99607 whole entry): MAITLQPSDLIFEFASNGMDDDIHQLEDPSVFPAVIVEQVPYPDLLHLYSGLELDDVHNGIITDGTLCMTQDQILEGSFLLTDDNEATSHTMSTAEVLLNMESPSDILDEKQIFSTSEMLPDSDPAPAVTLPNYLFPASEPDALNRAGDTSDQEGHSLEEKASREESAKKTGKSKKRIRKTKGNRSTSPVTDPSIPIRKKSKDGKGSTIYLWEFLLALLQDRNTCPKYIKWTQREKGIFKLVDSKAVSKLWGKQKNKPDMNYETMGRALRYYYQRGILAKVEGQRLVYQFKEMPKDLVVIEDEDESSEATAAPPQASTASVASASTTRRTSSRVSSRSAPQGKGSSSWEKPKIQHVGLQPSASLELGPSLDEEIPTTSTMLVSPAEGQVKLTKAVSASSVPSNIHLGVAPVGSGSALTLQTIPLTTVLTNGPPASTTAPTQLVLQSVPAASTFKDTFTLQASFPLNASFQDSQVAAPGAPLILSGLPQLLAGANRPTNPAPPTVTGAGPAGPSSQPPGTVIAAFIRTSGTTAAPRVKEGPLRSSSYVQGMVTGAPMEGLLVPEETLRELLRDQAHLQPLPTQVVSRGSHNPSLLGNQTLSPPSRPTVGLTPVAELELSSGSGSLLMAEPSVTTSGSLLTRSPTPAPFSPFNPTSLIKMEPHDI
# Chain of ETV6 (P41212 whole entry): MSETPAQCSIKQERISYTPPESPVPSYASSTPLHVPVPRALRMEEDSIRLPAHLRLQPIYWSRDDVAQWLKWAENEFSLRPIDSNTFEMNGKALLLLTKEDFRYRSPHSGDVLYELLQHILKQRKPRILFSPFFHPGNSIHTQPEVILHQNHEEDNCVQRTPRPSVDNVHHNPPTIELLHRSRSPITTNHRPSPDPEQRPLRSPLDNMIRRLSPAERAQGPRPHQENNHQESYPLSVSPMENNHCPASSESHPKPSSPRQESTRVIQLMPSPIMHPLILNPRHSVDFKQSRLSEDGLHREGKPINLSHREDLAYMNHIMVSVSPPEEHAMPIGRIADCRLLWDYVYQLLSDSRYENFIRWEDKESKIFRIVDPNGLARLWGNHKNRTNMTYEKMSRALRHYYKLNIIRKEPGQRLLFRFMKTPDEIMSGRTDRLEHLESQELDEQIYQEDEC
# Chain of ELF1 (P32519 whole entry): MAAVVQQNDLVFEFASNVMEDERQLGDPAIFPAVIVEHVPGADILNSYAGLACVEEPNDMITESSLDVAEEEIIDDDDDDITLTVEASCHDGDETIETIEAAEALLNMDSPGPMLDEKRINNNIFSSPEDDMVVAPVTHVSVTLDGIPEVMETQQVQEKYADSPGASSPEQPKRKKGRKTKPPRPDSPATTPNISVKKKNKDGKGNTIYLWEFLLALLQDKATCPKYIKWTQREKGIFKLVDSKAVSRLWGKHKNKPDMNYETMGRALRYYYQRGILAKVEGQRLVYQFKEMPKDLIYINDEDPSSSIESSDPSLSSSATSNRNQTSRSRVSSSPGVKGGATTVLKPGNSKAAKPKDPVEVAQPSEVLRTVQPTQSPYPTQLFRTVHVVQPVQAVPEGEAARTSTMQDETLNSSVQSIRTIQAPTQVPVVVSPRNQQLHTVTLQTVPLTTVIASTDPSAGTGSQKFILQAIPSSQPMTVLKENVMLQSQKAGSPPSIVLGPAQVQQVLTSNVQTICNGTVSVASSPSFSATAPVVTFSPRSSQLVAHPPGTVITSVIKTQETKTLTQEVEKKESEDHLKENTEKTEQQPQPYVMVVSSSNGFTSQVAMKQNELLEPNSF
# Chain of ETV1 (P50549 whole entry): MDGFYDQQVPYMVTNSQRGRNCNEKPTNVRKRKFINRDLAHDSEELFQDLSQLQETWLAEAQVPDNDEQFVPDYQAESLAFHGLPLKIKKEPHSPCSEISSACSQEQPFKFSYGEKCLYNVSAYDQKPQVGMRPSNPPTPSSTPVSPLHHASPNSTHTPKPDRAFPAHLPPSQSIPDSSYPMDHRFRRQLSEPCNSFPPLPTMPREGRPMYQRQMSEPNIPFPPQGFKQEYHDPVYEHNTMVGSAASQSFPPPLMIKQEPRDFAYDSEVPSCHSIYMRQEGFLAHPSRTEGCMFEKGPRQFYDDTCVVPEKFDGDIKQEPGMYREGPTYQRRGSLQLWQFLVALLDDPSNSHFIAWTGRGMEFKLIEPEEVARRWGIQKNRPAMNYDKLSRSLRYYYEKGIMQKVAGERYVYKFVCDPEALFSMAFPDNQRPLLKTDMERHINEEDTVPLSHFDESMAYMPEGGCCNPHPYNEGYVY
# Chain of SPIB (Q01892 whole entry): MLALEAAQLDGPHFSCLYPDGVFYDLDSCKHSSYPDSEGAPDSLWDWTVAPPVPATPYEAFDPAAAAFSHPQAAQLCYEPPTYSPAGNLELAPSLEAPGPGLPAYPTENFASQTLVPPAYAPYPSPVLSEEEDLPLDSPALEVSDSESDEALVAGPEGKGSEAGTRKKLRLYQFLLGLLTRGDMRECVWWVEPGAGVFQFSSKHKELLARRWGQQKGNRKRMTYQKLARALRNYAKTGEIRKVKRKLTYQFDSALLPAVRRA
sequence,measurement,setting,value
GCTGCC,binding signal,FLI1,"1.13 fold enrichment (6-mer frequency, TF over GST control)"
same,binding signal,ELK1,"1.08 fold enrichment (6-mer frequency, TF over GST control)"
same,binding signal,GABPA,"1.18 fold enrichment (6-mer frequency, TF over GST control)"
same,binding signal,ERG,"1.02 fold enrichment (6-mer frequency, TF over GST control)"
same,binding signal,ELF1,"1.03 fold enrichment (6-mer frequency, TF over GST control)"
same,binding signal,EHF,"1.24 fold enrichment (6-mer frequency, TF over GST control)"
same,binding signal,SPI1,"1.06 fold enrichment (6-mer frequency, TF over GST control)"
same,binding signal,SPIB,"1.03 fold enrichment (6-mer frequency, TF over GST control)"
same,binding signal,ELK3,"1.05 fold enrichment (6-mer frequency, TF over GST control)"
same,binding signal,FEV,"1.14 fold enrichment (6-mer frequency, TF over GST control)"
same,binding signal,ETV5,"1.04 fold enrichment (6-mer frequency, TF over GST control)"
same,binding signal,SPIC,"1.01 fold enrichment (6-mer frequency, TF over GST control)"
same,binding signal,ELF4,"1.06 fold enrichment (6-mer frequency, TF over GST control)"
same,binding signal,ETV1,"1.19 fold enrichment (6-mer frequency, TF over GST control)"
same,binding signal,ETV3L,"1.03 fold enrichment (6-mer frequency, TF over GST control)"
same,binding signal,ETS2,"1.08 fold enrichment (6-mer frequency, TF over GST control)"
same,binding signal,SPDEF,"1.09 fold enrichment (6-mer frequency, TF over GST control)"
same,binding signal,ETV3,"1.12 fold enrichment (6-mer frequency, TF over GST control)"
same,binding signal,ETV6,"1.13 fold enrichment (6-mer frequency, TF over GST control)"
